Screening results deposited in PubChem BioAssay by National Center for Advancing Translational Sciences (NCATS).
Hits are enriched below; roughly 7.9% of the tested compounds scored in any of these assays.
FMDV antiviral – blocks foot and mouth disease virus | Potency, µM (titrated, usually from 57.9 µM), for the others: top-dose activity change, negative = inhibition, hits mostly inhibitors | AID 1159524 | 410,000 tested, 1.2% active | FMDV antiviral cell-based qHTS; calls by dose curve; tested in HEK293T cells; note: read-out not given here; potency is the fitted concentration of half-maximal effect; nearly all actives have a fitted effect of over 45% in size
LASV entry inh – Lassa virus entry inhibition. Lassa virus pseudotype entry inhibition, cell reporter. Potency, µM (highest dose often 37.9 µM), for inactives: at the top dose activity change, negative = inhibition, hits mostly inhibitors. AID 540256. 300,000 tested, 1.2% active; calls by dose curve; tested in HEK293 cells; note: potency is the fitted concentration of half-maximal effect; nearly all actives have a fitted effect of over 50% in size
HCV inhibitor – blocks hepatitis C virus. Huh7.5.1 HCVcc-Cre infection, luciferase reporter, 44 h. Potency, µM (doses to about 41.8 µM), inactives show top-dose activity change, negative = inhibition, usual class: inhibitors. 340,000 tested, 3.4% active. AID 651820; active = well fitted inhibition curve with a large enough effect; inconclusive = small, poorly fitted or top-dose-only effect, or another doubt; inactive = no such curve, though single readings can be large or run the other way; note: potency is the fitted concentration of half-maximal effect
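Whole-lifecycle infectious HCVcc-Cre system; cells 1,000/well, compound then virus (~0.5 moi) added 4 h after plating, 44 h culture. Luciferase read 15 sec following 15 min substrate incubation, room temp.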
MARV entry inh – Marburg virus entry inhibition | Potency, µM (top dose mostly 37.8 µM), for the others: at the highest dose activity change, negative = inhibition, actives largely listed as inhibitors | 300,000 tested, 1.8% active | Marburg virus pseudotyped entry inhibition, cell reporter | AID 540276; calls by dose curve; tested in HEK293 cells; note: potency is the fitted concentration of half-maximal effect
HCMV inh – inhibitors of human cytomegalovirus; HFF cells, HCMV-luciferase reporter, 72 h; active compounds read low; activity change, negative = inhibition, % at 57.5 µM; AID 1259415; 410,000 tested, 4.5% active; in the data active = activity change below about -60%; inconclusive = no clear call, values can overlap the other calls; inactive = above about -39%
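Cell-based, HFFs, 1000 cells/well, 16 h 37C; cpds in DMSO + HCMV-luc, MOI 1 PFU/cell; 72 h 37C; OneGlo luminescence after 5 min RT; norm. to buffer vs Salinomycin 10uM.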
Starred values were filed as active, the others as inactive; ? = inconclusive; . = no result shown; ! = a repeat was not active; [ ] = another dose, or the depositor's remark. % is set by controls: 0 for no effect and ±100 for the full control effect.

SMILES | FMDV antiviral | LASV entry inh | HCV inhibitor | MARV entry inh | HCMV inh
CCC[C@H]1[C@@H](NS(=O)(=O)c2ccccc2)CC[C@@]23CCCN2C(=O)CCC[C@@H]13 | . | . | . | . | -10
COCc1c(C(=O)N2CCC(N(C)C)C2)cnn1-c1ncc2c(n1)-c1ccccc1CCC2 (centres undefined) | -9% | . | . | . | .
O=C(/C=C/c1cccc(F)c1)N1CCN(c2ncccn2)CC1 | 27% | 21%[46.1 µM] | 12% | ? | 5
Cc1ccc(OCC(=O)OCC(=O)NC2CC2)cc1C | 0% | . | -20% | . | 1
O=C1/C(=C\c2ccccc2)CN(C(=O)CCN2CCCCC2)C/C1=C/c1ccccc1 | 7.9µM* | ? | ? | 1µM* | -100*
O=C1NC(=O)N(Cc2ccco2)C(=O)/C1=C/c1ccc(-c2cccc([N+](=O)[O-])c2)o1 | 32µM* | 0% | 6% | -12% | .
CC(=O)Nc1cccc(/C(C)=N/Nc2nc3ccccc3s2)c1 | -42% | ? | ? | ? | 139
COc1cccc(CNC(=O)CNC(=S)N(Cc2ccccc2)Cc2ccccc2F)c1 | -18% | -12% | -18% | ? | -66*
CCOC(=O)c1c(-c2ccc(OC)cc2)csc1NC(=O)C1CCCO1 (centres undefined) | ? | ? | ? | -25% | ?
COCCCn1c2nc3ccccc3nc2c2c(=O)n(C[C@H]3CCCO3)cnc21 | . | . | . | 15% | .
OC1(c2ccc(OC(F)F)cc2)CSC(=Nc2cccnc2)N1Cc1ccco1 (centres undefined) | 8.9µM* | ? | 11µM* | ? | -9
COc1cc(/C=C(\C#N)c2nc3ccccc3[nH]2)ccc1Oc1ccc([N+](=O)[O-])cn1 | 13% | -6% | 0.89µM* | ? | 3
COCCn1ccc2c(OCC(=O)NCc3ccc(F)cc3)cccc2c1=O | -20% | ? | . | . | 6
Cc1nn(CC(=O)Nc2ccc3c(c2)nc(CCN2CCCCC2)n3C)c(=O)c2ccccc12 | -23% | 20% | ? | ? | -63*
CNC(=O)c1ccsc1NC(=O)CCS(=O)(=O)c1ccc(F)cc1 | -29% | 7%[46.1 µM] | -9% | ? | -18
CCCN(C(=O)Cn1c(=O)oc2cc(Cl)ccc21)c1ccc(C(C)C)cc1 | -12% | -19%[46.1 µM] | . | -8%[46.1 µM] | -29
Cc1nn(-c2ccccc2)c2c1C(c1ccc(O)c(O)c1)N1C(=N2)C(Nc2ccccc2)=Nc2ccccc21 (centres undefined) | -9% | 4% | 19% | 9% | -1
CC(C)=CCC/C(C)=C/CO/N=C1\C[C@@H](O)[C@@H](O)[C@@H]2[C@@H]3C(=O)N(Cc4ccc5c(c4)OCO5)C(=O)[C@@H]3CC[C@H]12 | . | . | . | -44%[14.2 µM] | .
CCOc1ccc(N(CC(=O)Nc2ccccc2C)S(=O)(=O)c2c(C)noc2C)cc1 | -21% | . | -26% | 3% | -69*
CC(C)(CO)[C@@H](O)C(=O)NCCC(=O)O | -5% | . | 17% | . | .
O=C(Nc1ccccc1-c1nc2ccccc2s1)c1ccco1 | -30% | -13% | 4µM* | -16% | 17
CN(C)c1ccc(C2Nc3ccccc3C(=O)N2CCCN2CCOCC2)cc1 (centres undefined) | 2.8µM* | . | 7% | . | 9
CCC(C)NC(=O)c1c(F)c(F)c(F)c(F)c1F (centres undefined) | -16% | 0% | 13% | 19% | -68*
CCc1nc2ccccc2c(C(=O)OCc2nc3ccccc3c(=O)[nH]2)c1C | -21% | ? | ? | 3.5µM* | 12
CSc1ccc(CNC(=O)C2(C)CCCN(C(C)=O)C2)cc1 (centres undefined) | -13% | . | . | . | -5
SMILES | FMDV antiviral | LASV entry inh | HCV inhibitor | MARV entry inh | HCMV inh
O=C(COc1ccccc1F)NNC(=O)c1cccc(-n2cccc2)c1 | 5% | -2%[46.1 µM] | 14% | -1%[46.1 µM] | .
CCN(CC)S(=O)(=O)c1ccc(N/N=C(\C)c2ccc(OC)cc2O)nc1 | -21% | . | ? | . | -62*
O=C(O)c1ccc(N2CCCCCC2)c(N2C(=O)c3ccccc3C2=O)c1 | -14% | 13% | -9% | -16% | 71
O=C(NC1=C(Cl)CCCC1)NC1CCCCC1Cl (centres undefined) | . | . | . | 12%[46.1 µM] | .
COCCNC(=S)N(C)[C@H]1C[C@H]2c3cc(N4CCN(C)CC4)ccc3CCN2C(=O)[C@H]1[C@H](C)O | -20% | . | . | . | 6
COc1ccc(NS(=O)(=O)c2cc(NC(=O)C3CC3)ccc2N2CCCCC2)cc1 | 42% | ? | 11µM* | ? | -101*
O=C(NC1CCCCC1)N1CCN(CCc2ccccc2)CC1 | 13% | -30%[14.3 µM] | 3% | 18% | 54
CCOc1ccc(NC(=O)CSc2n[nH]c(N)n2)c([N+](=O)[O-])c1 | -10% | 3% | -2% | 10% | -6
COCCCNC(=O)c1cnn(-c2ncc3c(n2)-c2ccccc2CCC3)c1C | 40% | . | . | . | .
O=C(Nc1ccccc1)C1CCCN(C(=O)c2ccc(Cl)cc2)C1 (centres undefined) | ? | ? | -9% | ? | -65*
O=C(C1CCN(S(=O)(=O)c2ccc(Br)s2)CC1)N1CCN(c2cccc(C(F)(F)F)c2)CC1 | ? | 8.9µM* | . | ? | ?
CC1CCN(c2nc3c(c(=O)n(C)c(=O)n3C)n2CCSc2nc3ccccc3s2)CC1 | 0% | ? | 11µM* | ? | -34
CCOC(=O)c1c(C)[nH]c(C(=O)N2CCc3cc(OC)c(OC)cc3C2)c1C | ? | ? | 11µM* | -20% | 3
O=P1(NC2CCCCC2)OCC2(CO1)COP(=O)(NC1CCCCC1)OC2 (centres undefined) | -9% | -7%[46.1 µM] | 15% | -18%[46.1 µM] | -25
CCOC(=O)C1=CN(CCc2cn(Cc3ccccc3)nn2)C(=O)NC1c1ccccc1 (centres undefined) | . | . | . | -8%[14.2 µM] | .
COc1ccc(N(C(=O)c2ccco2)C(C(=O)NC2CCCC2)c2cccs2)cc1 (centres undefined) | 7% | ? | -25% | ? | -69*
COc1ccccc1N1CCN(C(=O)c2ccc3noc(-c4ccccc4)c3c2)CC1 | ? | . | . | . | -27
COc1ccc(NC(=O)N[C@H]2CC[C@@]34CCCN3C(=O)CCC[C@H]4C2Cc2ccccc2)cc1 (some centres undefined) | . | . | . | . | 5
Cc1ccc(-n2nc3c(=O)n(CCCC(=O)NC(C)c4ccccc4)nc(C)c3c2C)cc1 (centres undefined) | -6% | -8%[46.1 µM] | . | . | 22
CC1CCCN(S(=O)(=O)c2ccc(C(=O)Nc3nnc(-c4ccccc4Cl)o3)cc2)C1 (centres undefined) | -13% | ? | -9% | ? | -98*
CCn1c(SCC(=O)Nc2nc(-c3ccc(C)cc3)cs2)nnc1-c1ccccc1 | 13µM* | ? | 7.9µM* | ? | -72*
CN(Cc1ccccc1)C1=CC(=[N+]2CCCC2)CC(C)(C)C1 | ? | ? | ? | ? | -99*
N#CC1=C2N=C(N)c3ccccc3N2C2=C(C(=O)CCC2)C1c1ccc(F)cc1 (centres undefined) | -10% | . | 13µM* | . | -18
O=C(COc1ncnc2ccccc12)NC1CCCCC1 | 4% | . | 11% | . | -1
COc1ccc(-c2noc(CSc3nnc(CCc4ccccc4)n3-c3ccccc3)n2)cc1OC | . | 4.1µM* | 11µM* | -1% | -31
